ChEMBL document CHEMBL3988442, “University of Dundee, Small-Polar-MMV Screening Library” (2021)
The whole screen tested about 69,000 compounds, of which about 50 (0.07%) showed an effect of 50% or more. What follows is part of a selection rich in strong results, with near analogues and random picks from the rest.

biological target: Lysine--tRNA ligase (Plasmodium falciparum (isolate 3D7)) (UniProt Q8IDJ8); assay: Pf-KRS-1 (Lysyl-RNA Synthetase-1, KRS-1, cytosolic KRS) from Plasmodium falciparum. Inhibitor assay, 384 well plate, luminescence read.; assay type: functional; parameters: scale not given: in the data most compounds retested in dose-response had high values; details: 30 µM
Sequence (Q8IDJ8 1-583): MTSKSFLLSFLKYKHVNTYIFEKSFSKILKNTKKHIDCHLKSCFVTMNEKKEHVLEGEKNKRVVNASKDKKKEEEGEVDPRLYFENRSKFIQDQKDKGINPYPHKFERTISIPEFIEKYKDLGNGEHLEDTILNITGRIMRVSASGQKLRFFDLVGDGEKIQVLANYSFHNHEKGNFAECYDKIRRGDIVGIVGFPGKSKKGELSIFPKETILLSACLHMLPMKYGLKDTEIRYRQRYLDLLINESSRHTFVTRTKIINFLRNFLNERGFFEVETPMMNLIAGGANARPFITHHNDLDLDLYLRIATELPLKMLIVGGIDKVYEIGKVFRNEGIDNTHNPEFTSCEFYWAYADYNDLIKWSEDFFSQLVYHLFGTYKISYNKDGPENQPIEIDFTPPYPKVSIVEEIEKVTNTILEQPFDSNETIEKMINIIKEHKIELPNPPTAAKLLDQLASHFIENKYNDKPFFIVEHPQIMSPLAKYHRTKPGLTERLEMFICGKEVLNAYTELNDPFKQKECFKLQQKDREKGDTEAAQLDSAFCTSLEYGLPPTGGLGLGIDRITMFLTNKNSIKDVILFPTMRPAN

Row | SMILES | Percent Effect [%]
1 | COCCN1CCC(CNC(=O)c2c[nH]c(=O)c(Cl)c2)CC1 | 2.11
2 | CCO[C@@H]1CN(S(=O)(=O)c2cn(C)cn2)[C@@H]2CCCO[C@@H]21 | 3.16
3 | COc1ccccc1C1CC(=O)Nc2c1c(=O)[nH]n2C(C)C (stereo unspecified) | -1.35
4 | O=C1CC(c2ccccc2F)c2c(n3ccsc3nc2=O)N1 (stereo unspecified) | 6.5
5 | CC(NC(=O)C1=NN(C)C(=O)CC1)c1ccc(Cl)cc1 (stereo unspecified) | 6.56
6 | Cn1cccc1C(=O)N1C[C@H](OCC2CCOCC2)[C@H]2COC[C@H]21 | 3.49
7 | CCCN1CCN(C(=O)c2cccc3cccnc23)[C@H]2CS(=O)(=O)C[C@H]21 | -0.361
8 | CNc1nc2c(s1)C(c1ccccc1F)CC(=O)N2 (stereo unspecified) | 79.2
9 | Cn1nc2c(cc1=O)CN(Cc1nc(C(C)(C)C)no1)CC2 | 70.1
10 | O=C([C@H]1CN(Cc2cccnc2)C[C@H]2OCC[C@@H]12)N1CCCO1 | 2.79
11 | CN1C[C@H]2CNC[C@@]2(C(=O)N2CCN(c3ncccc3C#N)CC2)C1 | 4.21
12 | COc1cccc(-c2n[nH]c3c2CN(C(=O)c2ccncc2)CC3)c1 | 0.631
13 | COc1cccc(-c2n[nH]c3c2CN(C(=O)c2cc(C)n(C)n2)CC3)c1 | -1.18
14 | CCCOC(C)Cn1ccc2[nH]c(=O)c(C#N)cc2c1=O (stereo unspecified) | 61.2
15 | CC(NC(=O)C1=NN(C)C(=O)CC1)c1ccc(Cl)cc1Cl (stereo unspecified) | 57.8
16 | CN1C[C@@H]2CC[C@H](CC1=O)N2C(=O)c1ccc(-c2ccccc2)[nH]c1=O | 16.3
17 | COCc1nc2cc(NCc3scnc3C)ccc2o1 | 13.6
18 | CC1(C)CC(N2Cc3nc(N)ncc3C2=O)CC(C)(C)N1 | 1.77
19 | O=C(Nc1cnccn1)[C@H]1C[C@H]2OCC[C@H]2N(c2ncc(F)cn2)C1 | 11.9
20 | COc1cccc(CN2C[C@@H]3COC[C@]3(CNC(=O)C3CC3)C2)c1 | 4.5
21 | O=C1CC(c2ccccc2C(F)(F)F)c2sc(N3CCOCC3)nc2N1 (stereo unspecified) | 82.6
22 | O=C(c1cocn1)N1C[C@H]2CCC[C@@]2(COCc2cccnc2)C1 | 2.44
23 | CN(C)C(=O)N1C[C@@H]2CC[C@H](C1)N(Cc1nnc(C3CC3)o1)C2 | 1.65

Row | SMILES | Percent Effect [%]
24 | COCCN1C[C@H]2CN(Cc3cccc(OC)c3)CCN2C1=O | 8.64
25 | Cc1cc(CN2C[C@@H]3CN(Cc4ccsc4)CCO[C@@H]3C2)no1 | 3.95
26 | c1cnc2c(-c3nccn3C[C@@H]3CCCN4CCCC[C@H]34)cccc2c1 | 1.5
27 | COc1cccc(C2SCC(=O)Nc3ccsc32)c1OC (stereo unspecified) | 1.9
28 | c1cnc(N2CC[C@@H]3CN(Cc4ccncc4)CCO[C@@H]3C2)nc1 | 4.97
29 | Cc1cccc(S(=O)(=O)N2CC[C@H]3[C@H]2CCN3c2ncccn2)c1 | 1.51
30 | O=C1C[C@H]2[C@@H](CCN2C(=O)Cc2cccs2)N1Cc1ccncc1 | 3.5
31 | COc1cccc(-c2ncc(CN3C[C@@H]4CC[C@H](C3)N(C)C4=O)s2)c1 | -4.12
32 | Cc1noc(C)c1CN1CC[C@H]2C[C@H](c3nccs3)O[C@@H]2C1 | -0.715
33 | CC(C)Oc1ccccc1C1CC(=O)Nc2c1cnn2C (stereo unspecified) | 1.57
34 | CCn1ncnc1C1CC(=O)NCc2nc(N3CCCC3)sc21 (stereo unspecified) | 2.27
35 | COc1ccc(C2CC(=O)Nc3nc(N4CCOCC4)sc32)c(OC)c1 (stereo unspecified) | 86.4
36 | CC(O)CCn1ccc2[nH]c(=O)c(C#N)cc2c1=O (stereo unspecified) | 58.6
37 | COCc1nc2cc(NCc3sc(C)nc3C)ccc2o1 | 58.6
38 | CC(C)CS(=O)(=O)N1C[C@H]2C[C@H](C(=O)Nc3cccnc3)[C@@H](C1)O2 | -0.957
39 | COc1cccc(-c2n[nH]c3c2CN(C(=O)c2cccc(=O)[nH]2)CC3)c1 | 55.1
40 | CCC(Cn1ccc2[nH]c(=O)c(C#N)cc2c1=O)OC (stereo unspecified) | 34.1
41 | CNc1nc2c(s1)C(c1ccc(F)cc1Cl)CC(=O)N2 (stereo unspecified) | 82
42 | CC(C)CN1Cc2nc(N)ncc2C1=O | 91.2
43 | CN1CCC(N2Cc3nc(N)ncc3C2=O)CC1 | 2.22
44 | O=C1CO[C@@H]2CN(Cc3nccs3)C[C@H]2N1Cc1ccncc1 | 3.56
45 | CCCN(C(=O)c1cnccn1)c1nc2c(s1)CCc1c-2cnn1C | 10.8
46 | Cc1noc(C)c1CN1CC[C@H]2[C@@H]1CCC(=O)N2CC1CCOCC1 | 3.41

Row | SMILES | Percent Effect [%]
47 | CN(C)C(=O)[C@@H]1C[C@@H]2CCN(C3CCOCC3)C[C@H]2O1 | 1.18
48 | O=C([C@H]1CCS(=O)(=O)[C@@H]2CN(Cc3ccc(F)cc3)C[C@H]12)N1CCCC1 | 7.12
49 | Cc1ccsc1C1CC(=O)Nc2c1cnn2C(C)C (stereo unspecified) | 3.08
50 | CCCN(C(=O)c1ccccn1)c1nc2c(s1)CCc1c-2cnn1C | 50.4
51 | CCCn1cc(NC(=O)c2ccc(S(C)(=O)=O)cc2)ccc1=O | 79.3
52 | Cn1ccnc1NC[C@@H]1CCC[C@@H]2CN(CC3CC3)C[C@@H]21 | 9.69
53 | CCN(Cc1cccc(F)c1)c1ccc2nnnn2n1 | 50.8
54 | CC/C=C(\C)CN1CCC(CNC(=O)c2c[nH]c(=O)c(Cl)c2)C1 (stereo unspecified) | -1.78
55 | COCC(=O)N1C[C@@H](OCc2ccncc2)[C@@H]2OCCC[C@@H]21 | 0.763
56 | COc1cccc(CN2C[C@H]3CCNCC[C@H]3S2(=O)=O)c1 | -2.39
57 | CCOc1cccc(C2CC(=O)NCc3nc(N4CCCC4)sc32)c1 (stereo unspecified) | 1.45
58 | Cc1ccc(-c2noc(CN3CCc4nn(C)c(=O)cc4C3)n2)cc1 | 1.64
59 | COc1ccc(C2CC(=O)Nc3c2cnn3C)cc1 (stereo unspecified) | -3.99
60 | CSCC[C@H]1CN2CCC[C@H]2CN1Cc1coc2ccc(C)cc2c1=O | -1.05
61 | COc1ncccc1C(=O)N1C[C@@H]2COC[C@]2(CN(C)C)C1 | -2.56
62 | Cc1noc([C@H]2CC[C@@H]3[C@@H](CCN3S(C)(=O)=O)O2)n1 | 4.83
63 | CS(=O)(=O)N1C[C@@H]2COC[C@@H](CC(=O)N3CCCCO3)[C@@H]2C1 | -2.78
64 | COc1cccc(CNCc2ccnc(N3CCOCC3)c2)c1OC | 5.86
65 | CCCn1cc(NC(=O)c2ccncc2)ccc1=O | 36.1
66 | O=c1[nH]nc(-c2cccs2)c2sc(N3CCOCC3)nc12 | 7.56
67 | N#Cc1cc2c(=O)n(CC(O)Cc3ccccc3)ccc2[nH]c1=O (stereo unspecified) | 4.36
68 | COc1cccc(C2CC(=O)Nc3nc(N)sc32)c1OC (stereo unspecified) | 62.7
69 | COCCN1CCO[C@@H]2CN(Cc3ccc(C)o3)C[C@@H]2C1 | 3.96

Row | SMILES | Percent Effect [%]
70 | Cn1nc2c(cc1=O)CN(Cc1nc(C3CC3)no1)CC2 | 8.16
71 | COCC(=O)N1CC[C@H]2[C@H]1CCN2CC(C)C | 7.19
72 | c1ccc(CO[C@@H]2CN(Cc3ccoc3)[C@@H]3COC[C@@H]32)nc1 | -0.514
73 | O=S1(=O)C[C@@H]2[C@H](C1)N(Cc1ccoc1)CCN2Cc1ccncc1 | 8.97
74 | Cc1cccc(CN2C[C@@H]3OCCN(S(=O)(=O)N(C)C)[C@@H]3C2)c1 | 2.13
75 | CC(C)(C)n1ncc2c1NC(=O)CC2c1c(F)cccc1F (stereo unspecified) | 5.99
76 | COc1ccccc1C1CC(=O)Nc2c1c(=O)[nH]n2C1CCCC1 (stereo unspecified) | 5.39
77 | Nc1nc2c(s1)C(c1c(F)cccc1Cl)CC(=O)N2 (stereo unspecified) | 41.6
78 | COCCN1C(=O)CO[C@H]2CN(Cc3ccccc3Cl)C[C@@H]21 | 3.69
79 | CC(C)Oc1ccccc1C1CC(=O)Nc2nc(N3CCOCC3)sc21 (stereo unspecified) | 82.6
80 | Cc1ncncc1C(=O)N1C[C@H]2CC[C@@H]1CN(C(=O)c1ccncc1)C2 | 4.91
81 | O=C([C@H]1COC[C@H]2CN(c3ccncn3)C[C@H]21)N1CCCC1 | -3.71
82 | COc1ccc(C2CCCN2c2nnc(C)s2)c(OC)c1 (stereo unspecified) | -1.09
83 | CNC(=O)[C@@H]1COC[C@H]2CN(C(=O)COc3ccccc3)C[C@H]21 | 5.31
84 | Cc1cccc(CO[C@H]2CN(c3nnc(C)s3)[C@@H]3CCCO[C@H]23)n1 | 3.74
85 | COc1ccc(CC(=O)N2CC[C@@H]3CN(C)S(=O)(=O)[C@@H]3CC2)cc1 | 3.63
86 | CNC(=O)N1CC[C@H]2N(C)CC[C@@]2(C(=O)N2CCOCC2)CC1 | 5.59
87 | CCCn1cc(NC(=O)c2ccc(N(C)CC)cc2)ccc1=O | 6.21
88 | CC1CCC(N2Cc3nc(N)ncc3C2=O)CC1 (stereo unspecified) | 73.8
89 | Cc1cccc(C(=O)N2CC[C@H]3C[C@@H](C)O[C@@H]3C2)n1 | 1.1
90 | CS(=O)(=O)NC[C@@H]1OC[C@H]2CN(Cc3ccccc3)CC[C@H]21 | 3.37
91 | CCCn1cc(NC(=O)c2ccc(NC(=O)NC3CC3)cc2)ccc1=O | 3.05
92 | CNc1nc2c(s1)C(c1cccc(Cl)c1Cl)CC(=O)N2 (stereo unspecified) | 29.5

Row | SMILES | Percent Effect [%]
93 | Cc1nnsc1CN1C[C@H]2CC[C@@H]1CN(Cc1ccccc1)C2 | 2.23
94 | N#Cc1cccc(C(=O)Nc2ccc([C@@H](O)[C@H]3COCC(=O)N3)cc2)c1 | 5.33
95 | CN(Cc1ccco1)[C@@H]1CN(CC2CCOCC2)C[C@@H]2CCCO[C@@H]21 | -0.34
96 | CCCn1cc(NC(=O)c2ccc(S(=O)(=O)CC)cc2)ccc1=O | 78.9
97 | CNC(=O)[C@@H]1C[C@H]2CN(Cc3csc(C)n3)C[C@H]2N1C(C)C | 4.1
98 | COc1ccc(C2CC(=O)NCc3nc(N(C)C)sc32)c(O)c1 (stereo unspecified) | 1.01
99 | CC(C)CN1Cc2nc(N3CCCC3)ncc2C1=O | 6.16
100 | O=C1CC(c2ccccc2Br)c2sc(N3CCOCC3)nc2N1 (stereo unspecified) | 60.1
101 | CN(C(=O)c1ccccn1)c1nc2c(s1)CCc1c-2cnn1C | 0.965
102 | CC(C)C(=O)N1CCN(C(=O)c2cc(C(C)C)no2)[C@H]2CS(=O)(=O)C[C@H]21 | 2.34
103 | CNc1nc2c(s1)C(c1c(Cl)cccc1Cl)CC(=O)N2 (stereo unspecified) | 35.2
104 | CN1[C@H](CN2CCCC2)C[C@@H]2CN(C(=O)Cc3cccs3)CC[C@@H]21 | -1.4
105 | CCC(=O)N1CCN(C(=O)c2ccc(COC)o2)[C@H]2CS(=O)(=O)C[C@H]21 | 1.62
106 | c1cnnc(N[C@@H]2CC[C@@H]3CN(Cc4c[nH]c5ccccc45)C[C@@H]32)c1 | 0.669
107 | N#Cc1cc2c(=O)n(CC(O)C(F)(F)F)ccc2[nH]c1=O (stereo unspecified) | 27.3
108 | CCO[C@@H]1CC[C@H]2[C@H]1OCCN2Cc1ccoc1 | 2.1
109 | COCCN1C[C@H]2CCC[C@@H](CNc3ncccn3)[C@H]2C1 | 5
110 | Cc1cccc(-c2noc(CN3CCc4nn(C)c(=O)cc4C3)n2)c1 | 68.9
111 | CCC1CCC(CNC(=O)c2c[nH]c(=O)c(Cl)c2)CC1 (stereo unspecified) | 67.6
